JMJD2A Tudor inh: blocks the human JMJD2A Tudor domain; O75164; AlphaScreen JMJD2A-Tudor / H3K4me3 peptide binding; Potency, µM (titrated, usually from 114 µM), for inactives: at the top dose activity change, negative = inhibition, hits mostly inhibitors; actives 4.4% (n = 390,000); AID 504339; note: % is set by controls: 0 for no effect and ±100 for the full control effect; nearly all actives have a fitted effect of over 50% in size
G9a inh: G9a (human) methyltransferase inhibition | AID 504332 | G9a H3K9 monomethylation, AlphaScreen, 2 h | Q96KQ7 | Potency, µM (doses to about 102 µM), inactives show at the top dose activity, negative = inhibition, actives largely listed as inhibitors | actives 8.8% (n = 350,000); note: % is set by controls: 0 for no effect and ±100 for the full control effect; nearly all actives have a fitted effect of over 75% in size
Target sequence (Q96KQ7 913-1193 limits assumed): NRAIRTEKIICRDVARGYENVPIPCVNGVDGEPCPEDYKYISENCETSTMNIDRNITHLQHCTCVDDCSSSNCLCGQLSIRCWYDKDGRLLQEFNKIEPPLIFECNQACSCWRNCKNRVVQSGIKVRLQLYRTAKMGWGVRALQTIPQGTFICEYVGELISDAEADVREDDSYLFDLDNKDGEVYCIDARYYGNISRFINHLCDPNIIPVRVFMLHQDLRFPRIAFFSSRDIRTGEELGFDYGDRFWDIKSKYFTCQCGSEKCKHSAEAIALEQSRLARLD
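Chemiluminescent proximity detection of H3K9 monomethylation, read after 10 min bead incubation in the dark. Reaction: 20 nM G9a, 500 nM biotin-H3K9 peptide, 20 uM SAM cofactor, 2 h, room temperature, following 15 min enzyme-compound preincubation.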
Sfp PPTase inh: inhibitors of Bacillus subtilis Sfp phosphopantetheinyl transferase | Q9F4F7 | Biochemical Sfp PPTase activity, qHTS | Potency, µM, inactives show largest response in the series, negative = inhibition, usual class: inhibitors | actives 3.5% (n = 310,000) | AID 1490;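 note: the enzyme is Sfp with the accession as filed and its product quenches rhodamine fluorescence; 0% = enzyme reaction without inhibitor and -100% = no enzyme wells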
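Sfp 15 nM + cpd, 15 min RT; start w/ rhodamine-CoA 5 uM, BHQ-2-YbbR 12.5 uM (final); 50 mM Hepes pH 7.6, 10 mM MgCl2, 0.01% NP-40, 0.01% BSA; read 525/598 nm at 0 and 30 min.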
HP1b chromo inh: inhibitors of HP1-beta chromodomain binding to methylated histone tails. P83916. Potency, µM (top dose mostly 114 µM), without a hit: top-dose activity change, negative = inhibition, hits mostly inhibitors. actives 0.56% (n = 390,000). AlphaScreen HP1-beta / biotin-H3K9me3 peptide binding; note: nearly all actives have a fitted effect of over 70% in size
Target sequence (P83916 whole entry, looked up): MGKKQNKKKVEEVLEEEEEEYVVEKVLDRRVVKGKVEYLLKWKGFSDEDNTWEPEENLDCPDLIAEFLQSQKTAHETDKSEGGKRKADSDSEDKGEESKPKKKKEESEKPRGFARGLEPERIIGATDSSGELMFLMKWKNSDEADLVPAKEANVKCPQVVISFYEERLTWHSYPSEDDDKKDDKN
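HP1-beta protein (50 nM final) preincubated 30 min at room temperature with biotinylated H3(1-18)K9me3 peptide (50 nM) in PBS pH 7.4, 0.01% Tween-20, then compound added for 30 min. AlphaScreen streptavidin donor/nickel chelate acceptor beads (10 ug/mL final), 30 min dark, luminescence read.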
L3MBTL1 inh: inhibitors of human L3MBTL1; AlphaScreen L3MBTL1–H3K9me1 peptide binding; actives 0.66% (n = 230,000); AID 485360; Potency, µM (doses to about 57.1 µM), for inactives: at the top dose activity, negative = inhibition, most hits filed as inhibitors; Q9Y468; note: % is set by controls: 0 for no effect and ±100 for the full control effect; nearly all actives have a fitted effect of over 60% in size
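AlphaScreen proximity signal between nickel-chelate acceptor and streptavidin donor beads (final 10 ug/mL) reports binding of 50 nM L3MBTL1 to 75 nM biotin-H3 K9me1 peptide; complex incubated with compounds 30 min at room temperature; cefsulodin titration as control.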
BAZ2B inh: blocks human BAZ2B; AID 504333; actives 4.4% (n = 360,000); AlphaScreen BAZ2B-H3K14Ac peptide displacement; Q9UIF8; Potency, µM (top dose mostly 114 µM), inactives show top-dose activity change, negative = inhibition, usual class: inhibitors; note: % is set by controls: 0 for no effect and ±100 for the full control effect; nearly all actives have a fitted effect of over 60% in size
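Compounds, titrated to a top concentration of 110 uM, were incubated 30 min at room temperature with preformed BAZ2B/acetyl-K14 H3 peptide complex (50 nM each). Proximity signal was measured by AlphaScreen after 20 min with beads.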
Numbers without * were called inactive; ? = inconclusive; . = no result given; ! = a repeat was not active; [ ] = dose if it differs, or a comment. In the library only some 12% were active in any assay of this set; here they are far more common. Calls come from the whole dose curve; as a rule, active = well fitted curve in the direction sought with a large enough effect; inconclusive = small, poorly fitted or top-dose-only effect, or another doubt; inactive = no such curve, though single readings can be large; an effect the other way counts as inactive or inconclusive. Potency is the fitted concentration of half-maximal effect.

SMILES	JMJD2A Tudor inh	G9a inh	Sfp PPTase inh	HP1b chromo inh	L3MBTL1 inh	BAZ2B inh
CCOc1ccc(-c2nc(S(=O)(=O)c3ccccc3)c(NC)o2)cc1	-2.8%	53.1%	12.6%	29.6%	.	0.9%
CN(CC(=O)Nc1cccc(F)c1)C(=O)/C=C/c1cn(Cc2ccccc2)nc1-c1cccnc1	-26.7%	50.1µM*	.	17.7%	-7.4%	-9.5%
CC(=NN(Cc1ccccc1)c1ccccc1)c1ccccc1	0.0%	.	.	26.0%	.	.
CCOc1ccc(C(=S)N2CCN(C)CC2)cc1	-4.0%	39.8µM*	14.1µM*	-2.3%	-3.8%	-18.5%
CC(C)(C)C(=O)OCC(=O)C1CCC2C3CCC4=CC(=O)CCC4(C)C3CCC12C (centres undefined)	.	22.6%[59 µM]	7.9%	.	.	.
CC(=O)N1c2ccc(S(=O)(=O)N3CCCC3)cc2CC1C(=O)NCc1ccc(OC(C)C)cc1 (centres undefined)	-32.8%	4.9%	5.3%	19.3%	.	-2.1%
Oc1ccc(N=Cc2ccc(OCc3ccccc3)cc2)cc1	?	2.51µM*	?	?	?	?
Cc1cccc(-n2c(=O)c3c(c4cc(C)ccc4n3C)n(CC(=O)Nc3ccc(C)c(C)c3)c2=O)c1	-19.3%	5.0%[59 µM]	.	15.9%	.	-4.1%
Cc1ccc(Nc2c(-c3ccc(C)o3)nc3ncccn23)cc1	-11.3%	.	11.2µM*	20.1%	-12.0%	?
Cc1ccc(S(=O)(=O)Nc2ccccc2-c2ccccc2NS(=O)(=O)c2ccc(C)cc2)cc1	-16.2%	-26.3%	4.8%	19.8%	?	-49.6%
S=C(NCC1CCCO1)N1CCN(c2ccccc2)CC1 (centres undefined)	-17.3%	18.9%	-6.4%	40.5%	.	-0.6%
O=C(O)c1ccccc1NS(=O)(=O)c1cccc2cccnc12	20µM*	?	-6.8%	-4.2%	.	-31.9%
O=C(NCCCn1ccnc1)C(=O)NC1CCCCC1	-18.8%	7.7%	21.8%	35.7%	-6.9%	-17.4%
Cc1ccc(-n2nc3c(c2NC(=O)c2cccs2)CS(=O)(=O)C3)cc1C	-8.0%	11.1%	0.0%	34.5%	.	14.8%
O=C(CSc1nnc(Cc2cc(=O)[nH]c(=O)[nH]2)n1-c1ccc(F)cc1)NC1CCCC1	-0.7%	79.4µM*	-8.0%	54.0%	4.0%	-1.3%
CCN(CC)S(=O)(=O)c1ccc(N2CCOCC2)c(NC(=O)CC(C)(C)C)c1	-28.1%	79.4µM*	?	5.1%	-4.5%	12.4%
O=C1CC(N2CCN(c3ccccc3Cl)CC2)C(=O)N1c1ccc(F)cc1 (centres undefined)	-12.2%	50.1µM*	-2.9%	15.7%	3.7%	-2.9%
Cc1cc(C)cc(C(=O)NC(CC(N)=O)c2ccc(NCC3CC3)c([N+](=O)[O-])c2)c1 (centres undefined)	-11.9%	79.4µM*	6.3%	32.9%	?	4.6%[57.1 µM]
Cc1cc(C)cc(NS(=O)(=O)c2ccc3[nH]cc(C(=O)N4CCc5ccccc54)c(=O)c3c2)c1	-30.8%	-2.8%[59 µM]	-6.7%	-4.0%	-2.1%	?
COc1ccc2sc(-c3ccc(N(C)C)cc3)c(C#CCCO)c2c1	-57.3%	-0.8%[0.501 µM]	.	-9.7%	-19.4%	?
O=C1c2cccnc2C(Nc2ccccc2Br)N1Cc1ccco1 (centres undefined)	-20.3%	50.1µM*	56.2µM*	9.4%	.	-13.1%
Cc1cc2nc3s/c(=C/c4ccc(-c5ccccc5C(=O)O)o4)c(=O)n3c2cc1C	31.6µM*	3.55µM*	79.4µM*	?	.	50.1µM*
CCCN(CCC)CCOc1cc(C)ccc1C(C)C	3.16µM*	17.8µM*	-50.0%	?	-4.7%	?
COc1cccc(NC(=S)NNC(=O)C(C)n2nc(C)c([N+](=O)[O-])c2C)c1 (centres undefined)	-6.4%	39.8µM*	20.8%	19.4%	-2.0%	-3.9%[57.1 µM]
S=C(Nc1ccc(Cl)cc1)NC1CCCCC1	-1.0%	13.4%	18.2%	50.4%	-5.5%	0.2%
SMILES	JMJD2A Tudor inh	G9a inh	Sfp PPTase inh	HP1b chromo inh	L3MBTL1 inh	BAZ2B inh
Cn1c(=O)[nH]c(=O)c2c1[nH]c(=S)n2CCCc1ccccc1	3.16µM*	.	14.1µM*	10µM*	7.2%	25.1µM*
COc1ccc(OC2C(O)COC2/C=C/c2ccccc2)cc1 (centres undefined)	.	.	5.6%	.	.	.
CN(C)c1ccc(-c2nc(-c3cccs3)c(-c3cccs3)[nH]2)cc1	?	8.91µM*	.	-21.3%	.	?
COc1ccc(C(CNC(=O)C2CCN(S(=O)(=O)c3ccc(F)cc3)CC2)N(C)C)cc1 (centres undefined)	-21.4%	22.7%	9.8%	11.9%	.	3.5%
COc1ccc(-c2cc3ccccc3n2CC(O)CN2CCC(C)CC2)cc1 (centres undefined)	17.8µM*	?	?	?	.	50.1µM*
CNc1oc(-c2ccccc2F)nc1S(=O)(=O)c1ccc(C)cc1	-6.8%	.	-16.0%	21.7%	.	2.7%
Cc1csc(=O)n1CCC(=O)OCC(=O)Nc1cc(Cl)ccc1[N+](=O)[O-]	?	18.8%[12.7 µM]	.	?	-18.6%	?
COc1ccc(CNc2ncnc3cc(Cl)ccc23)cc1OC	0.0%[57.1 µM]	8.8%	4.6%	41.1%	3.7%	0.8%
C[C@@H]1O[C@@H](O[C@@H]2C(=O)c3c(O)cc(O)cc3O[C@H]2c2ccc(O)c(O)c2)[C@H](O)[C@H](O)[C@H]1O	-14.1%	-5.5%[0.501 µM]	.	21.3%	-5.2%	2.8%
N#C/C(=C(/O)c1ccc([N+](=O)[O-])cc1)c1nnc2n1CCCCC2	28.2µM*	50.1µM*	-8.0%	22.0%	-1.4%	?
O=C(COC(=O)c1nc(Cl)c(Cl)c(Cl)c1Cl)c1ccc[nH]1	-17.2%	14.1µM*	.	29.4%	-3.2%	-22.9%
O=[N+]([O-])c1ccc(O)c(P(=O)(c2ccccc2)c2ccccc2)c1	-7.7%	?	2.6%	3.4%	.	12.4%
Cc1cc(C(=O)NCc2ccc(C(=O)O)o2)c(C)o1	22.4µM*	?	6.7%	?	.	56.2µM*
CCc1cc(C(=O)Nc2cc(S(=O)(=O)N(CC)CC)ccc2N2CCOCC2)sc1C	-17.1%	39.8µM*	.	12.9%	-0.1%	4.5%
O=C(Nc1ccc(F)cc1)Nc1ccc2snnc2c1	0.0%	-31.5%[59 µM]	.	43.8%	.	4.5%
CCS(=O)(=O)c1nc(NC(C)=O)n[nH]1	6.2%[11.4 µM]	5.62µM*	-9.9%	0.1%	22.2%	50.1µM*
N[C@H](C(=O)O)C1C(C(=O)O)C1C(=O)O (some centres undefined)	.	22.8%[59 µM]	50.1µM*	.	.	.
O=C(c1ccc2c(Cl)c3c(nc2c1)CCCC3)N1CCN(c2ccccc2F)CC1	-18.2%	?	.	28.4%	.	-2.4%[57.1 µM]
